From PubChem
Tat transport: inhibitors of E. coli Tat protein transport; inhibition, % at 10 µM; 0.036% of 340,000 active; E. coli MC4100 TorA-mCherry Tat export, fluorescence;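 active = mean replicate inhibition at least 50% and at least half of replicates individually reaching 50%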;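 also: exported cargo escapes ClpAP degradation while cytoplasmic cargo is degraded and loses fluorescence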
E coli growth-1: bacterial growth inhibition, counter-screen for AddAB inhibitors; E. coli V3065 growth, OD600 absorbance, 18 h; inhibition, % at 11.9 µM; 0.27% of 330,000 active; AID 449728;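 active = inhibition above the campaign's mean inhibition across all tested compounds plus 3 SD, cut at about 9.9% in these data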;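 also: uninfected addAB+ strain grown without phage in ampicillin broth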
phage Ecoli inh: E. coli growth loss with phage present | 0.26% of 360,000 active | AID 651602 | growth absorbance | inhibition, % at 11.9 µM; in the data active = inhibition above about 11%
E coli growth-2: inhibitors of Escherichia coli growth | OD600, 23 h; hits give low values | 0.21% of 330,000 active | OD600 absorbance (no concentration beside the values);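 active = OD600 absorbance below the run mean of sample wells minus 3.6 SD, in any replicate, cut at about 0.56 in these data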
AddAB inh: less growth of phage-infected E. coli with AddAB. AID 435030. E. coli expressing H. pylori AddAB, absorbance growth. 0.29% of 330,000 active. inhibition, % at 11.9 µM; in the data active = inhibition above about 12%
AddAB conf: growth loss of T4-infected E. coli expressing H. pylori AddAB, confirmed | inhibition, % at 11.9 µM | E. coli V3065 expressing H. pylori AddAB, T4 phage, OD; T4 phage with gene 2 nonsense mutations | shares compounds with AddAB inh | 64% of 880 active | AID 488942;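 active = mean inhibition above a set limit taken from the earlier primary screen, cut at about 13% in these data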;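 also: higher means less bacterial growth since AddAB block lets phage replicate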
RecBCD counter: counter-screen: growth loss of RecBCD+ E. coli with mutant T4 phage | AID 488955 | E. coli V66 + mutant T4 phage, OD growth | 73% of 880 active | inhibition, % at 11.9 µM | shares compounds with AddAB inh;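 active = mean inhibition above the mean of solvent-only control wells plus 3 SD, cut at about 4% in these data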;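 also: optical density read after an 18 h incubation at 37 °C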
bact viab count: counter-screen: bacterial growth inhibition. 35% of 880 active. AID 488956. shares compounds with AddAB inh. bacterial viability, absorbance (AddAB counterscreen). inhibition, % at 11.9 µM; in the data active = inhibition above about 25%
Large screens that a line does not name were inactive (follow-up assays come after a bar, where shown). Sampled rows, rich in hits. Any-hit rate of the full collection: about 0.5%.

CN1CCN(c2ccc([N+](=O)[O-])cc2C=NNC(=O)c2ccc(F)cc2)CC1	none (no result: Tat transport, E coli growth-1, phage Ecoli inh, AddAB inh)
O=C(NN=Cc1ccc(Cl)cc1)C1=NOC2COC3(CCN(c4ccc([N+](=O)[O-])cc4)CC3)OCC12 (stereo unspecified)	none (no result: Tat transport, E coli growth-1, phage Ecoli inh, AddAB inh)
CCCCCC=CC1=CC(=O)CC(c2ccc(OC)c(OC)c2)C1 (stereo unspecified)	none (no result: Tat transport, E coli growth-1, phage Ecoli inh, AddAB inh)
COc1cccc(C(=O)Nc2nnc(-c3ccc(Cl)cc3)o2)c1	none
CCC(=O)N1CCN(c2cc3c(cc2F)c(=O)c(C(=O)O)cn3CC)CC1	E coli growth-1 70.0, E coli growth-2 0.069, AddAB inh 96.9 | AddAB conf 99.6 | RecBCD counter 8.4 | bact viab count 98.0
COc1ccc(CCNC(=O)c2ccc(CN3CCC(Cc4ccccc4)CC3)cc2)cc1OC	AddAB inh 14 | AddAB conf inactive | RecBCD counter inactive | bact viab count inactive
CCCC(=O)NC(c1ccccc1OC)c1ccc2cccnc2c1O (stereo unspecified)	E coli growth-1 31, AddAB inh 34 (no result: phage Ecoli inh) | AddAB conf 30 | RecBCD counter 26 | bact viab count inactive
COc1ccc(C(=O)NC(=S)NNC(=O)c2ccco2)cc1	none
Nc1ncnc2c1ncn2C1CCCO1 (stereo unspecified)	none
CC1CC2C3CC(F)C4=CC(=O)C=C[C@]4(C)[C@@]3(Cl)C(O)C[C@]2(C)C1C(=O)COC(=O)C(C)(C)C (stereo partly specified)	none (no result: Tat transport, E coli growth-1, phage Ecoli inh, AddAB inh)
O=C(N/N=C/c1cc([N+](=O)[O-])ccc1O)c1cccc2cc[nH]c12	E coli growth-1 10, AddAB inh 14 (no result: E coli growth-2) | AddAB conf inactive | RecBCD counter 7.0 | bact viab count inactive
COc1cc(OC)c(OC)cc1C=Nn1c(C)nnc1C	none (no result: Tat transport, E coli growth-1, phage Ecoli inh, AddAB inh)
CCOc1cc(N)c(Cl)cc1C(=O)NCC1CN(Cc2ccc(F)cc2)CCO1 (stereo unspecified)	E coli growth-1 92.5, E coli growth-2 0.0635, AddAB inh 98.6 | AddAB conf 101.0 | RecBCD counter 11.6 | bact viab count 97.9
CCCc1cc(C(=O)Nc2cc(C)on2)no1	E coli growth-1 96, AddAB inh 100 | AddAB conf inactive | RecBCD counter inactive | bact viab count inactive
c1ccc(CCC2CCC(CCc3ccccc3)N2)cc1 (stereo unspecified)	none (no result: Tat transport, E coli growth-1, phage Ecoli inh, AddAB inh)
Cc1ccc(-c2cc(C(=O)NN=Cc3ccoc3)c3ccccc3n2)cc1	none (no result: Tat transport, E coli growth-1, phage Ecoli inh, AddAB inh)
O=S1(=O)Nc2c(ccc3cccnc23)-c2ccccc21	E coli growth-1 51.4, E coli growth-2 0.222, AddAB inh 50.7 (no result: phage Ecoli inh) | AddAB conf 44.8 | RecBCD counter 49.0 | bact viab count 46.4
COc1cc(NS(=O)(=O)c2ccc(NC(=O)c3ccco3)cc2)nc(OC)n1	AddAB inh 63 | AddAB conf inactive | RecBCD counter inactive | bact viab count inactive
O=[N+]([O-])c1cnc(Sc2ccncn2)s1	E coli growth-1 12, E coli growth-2 0.43, AddAB inh 81 | AddAB conf 98 | RecBCD counter 8.7 | bact viab count 35
O=c1oc2ccccc2c(NC(c2ccccc2)c2ccccc2)c1[N+](=O)[O-]	AddAB inh 39 | AddAB conf 101 | RecBCD counter 5.3 | bact viab count inactive
CC1CN(C(C)CO)C(=O)c2cccc(NS(=O)(=O)c3cn(C)cn3)c2OC1CN(C)Cc1ccncc1 (stereo unspecified)	none (no result: Tat transport, E coli growth-1, phage Ecoli inh, AddAB inh)
CCOC(=O)c1cn(CC)c2cc(N3CCSCC3)c(F)cc2c1=O	E coli growth-1 83, E coli growth-2 0.46, AddAB inh 75 | AddAB conf 97 | RecBCD counter inactive | bact viab count inactive
COc1ccc2c(c1)C1C(CO2)C(c2ccccc2)[C@]2(C)C(=O)Nc3cc(OC)c(OC)cc3C(=O)N12 (stereo partly specified)	none (no result: Tat transport, E coli growth-1, phage Ecoli inh, AddAB inh)
CC(C)CC(NC(=O)c1nc[nH]c1C(=O)N1CCN(c2ccccc2)CC1)C(=O)OCc1ccccc1 (stereo unspecified)	none (no result: Tat transport, E coli growth-1, phage Ecoli inh, AddAB inh)
CCCC(=O)NC(c1ccc(C)cc1)c1ccc2cccnc2c1O (stereo unspecified)	E coli growth-1 34, AddAB inh 24 (no result: phage Ecoli inh, E coli growth-2) | AddAB conf 28 | RecBCD counter 26 | bact viab count inactive
O=C(NCc1cccs1)C1CCN(S(=O)(=O)c2cccc3cccnc23)CC1	AddAB inh 17 | AddAB conf inactive | RecBCD counter inactive | bact viab count inactive
O=C(Nc1nc(-c2cccs2)c(C(=O)C(F)(F)F)s1)c1ccco1	E coli growth-1 95.9, AddAB inh 98.7 | AddAB conf inactive | RecBCD counter inactive | bact viab count inactive
CCc1ncc(C)[nH]1	none (no result: Tat transport, E coli growth-2)
O=C(Nc1cccc(F)c1)C(=Cc1cccnc1)NC(=O)c1ccco1	none (no result: Tat transport, E coli growth-1, phage Ecoli inh, AddAB inh)
